Among the data in PubChem BioAssay (EPA / NIEHS) are outcome and AC50 values, retold here.

As a reminder, the AC50 is the concentration giving half of the maximal activity seen.

SMILES strings stand for the structures. Records with an inconclusive call do not appear. Calls of active or inactive are those of the source. The calls were made as follows: active = hit-call score of the fitted dose curve at least 0.9, where 1 is the maximum; inconclusive = response in the unintended direction; inactive = score below 0.9.

The nature of the assay: Tanguay_ZF_120hpf_PFIN_legacy: (Legacy) Oregon State University Tanguay Lab 120 Hour Post-fertilization zebrafish Assay for Pectoral Fin Malformation (AID 2283648).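 Also: each larva judged yes or no for fin defect by brightfield with dead larvae skipped.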 On the procedure:
Tanguay_ZF_120hpf_legacy is a whole embryo, multiplexed endpoint assay using zebrafish larvae exposed for 120 hours post fertilization on a 96-well plate.Tanguay_ZF_120hpf_PFIN_legacy is one of one assay component(s) measured or calculated from the Tanguay_ZF_120hpf_legacy assay. It is designed to make measurements of zebrafish development as detected with brightfield microscopy of developing zebrafish embryos.Data from the assay component Tanguay_ZF_120hpf_PFIN_legacy was analyzed into 1 assay endpoints. This assay endpoint, Tanguay_ZF_120hpf_PFIN_legacy, was analyzed in the positive analysis fitting direction relative to DMSO as the negative control and baseline of activity. Using a type of morphology reporter, gain-of-signal activity can be used to understand changes in developmentals as they relate to the whole embryo. To generalize the intended target to other relatable targets, this assay endpoint is annotated to the zebrafish development intended target family, where the subfamily is pectoral fin morphogenesis.
Zebrafish husbandry: Tropical 5D wild-type adult zebrafish were housed in at an approximate density of 1000 per 100 gallon tank at the Sinnhuber Aquatic Research Laboratory, Oregon State University, Corvallis, OR. Each tank was kept at standard laboratory conditions of 28C on a 14-h light/10-h dark photoperiod in fish water consisting of reverse osmosis water supplemented with a commercially available salt (Instant Ocean). Spawning funnels were placed into the tanks the night prior, and embryos were collected and staged. To increase bioavailability, the chorion was enzymatically removed using pronase (63.6mg/ml, >/= 3.5U/mg, Sigma-Aldrich: P5147) at 4 hours post fertilization (hpf) using a custom automated dechorionator.Chemical exposures: Six hpf dechorionated embryos were placed 1 embryo per well in a 96-well plate prefilled with 90 ul of EM using automated embryo placement systems (AEPS). Ten microliters of each row of dilution plate 2 was added to 2 exposure plates. The final DMSO concentration used was 0.64% (vol/vol). Thirty-two embryos were also exposed to 5uM trimethyltin chloride (positive control). Plates were sealed to prevent evaporation and foil covered to reduce light exposure and kept in a 28C incubator. Embryos were statically exposed until 120 hpf. At 24 hpf, embryos were assessed for photomotor response using a custom photomotor response analysis tool (PRAT) and for developmental toxicity endpoints (MO24: mortality at 24 hpf, DP: developmental progression, SM: spontaneous movement, and NC: notochord distortion). At 120 hpf, locomotor activity was measured using Viewpoint Zebralab and assessed for 18 endpoints. Zebrafish acquisition and analysis program (ZAAP), a custom program designed to inventory, acquire, and manage zebrafish data, was used to collect developmental endpoints as either present or absent (i.e., binary responses were recorded). If mortality occurred for an embryo (at either 24 or 120 hpf), the non-mortality endpoints were not measured.
As to `Nc1cccc2c(N)cccc12`, the call was inactive.

In the case of `CCC(=C(c1ccc(O)cc1)c1ccc(OCCN(C)C)cc1)c1ccccc1`, the outcome was inactive. In the case of `CCc1nn(C2CCCCC2)c2cc(C3(C#N)CCC(C(=O)O)CC3)ccc12` (stereo not given), the AC50 is 0.563 µM (active). `C=C(C)C(=O)OCCC(F)(F)C(F)(F)C(F)(F)C(F)(F)C(F)(F)C(F)(F)F`: the molecule was classed as inactive.

As for `CN1CCN(c2ccccc2/C=C2\SCCN(c3ccc(Cl)c(Cl)c3)C2=O)CC1`, the outcome was inactive. As for `N#C[C@@H]1CC(F)(F)CN1C(=O)CNC1CC2CCC(C1)N2c1ncccn1` (stereo not given in full), the call was inactive. On the same count and under the same terms, the result for `CCCCCCCCC(=O)O` reads “inactive”; that for `NC(=O)N1C(=O)C(C(=O)c2cc(Cl)cs2)c2cc(F)c(Cl)cc21` (stereo not given), “inactive”; that for `O=C(OCCOCCOC(=O)c1ccccc1)c1ccccc1`, “inactive”. Same read-out and setting: the result for `CCCCCCCCCCCCCCCS(=O)(=O)Oc1ccccc1` reads “inactive”; that for `CCCOc1sc(C(=O)N2CCC(c3cc(CN)ccc3F)CC2)c(C)c1Br`, “inactive”; that for `COCC(C)O` (stereo not given), “inactive”. In the case of `CCc1ccc(CCOc2ccc(CC3SC(=O)NC3=O)cc2)nc1` (stereo not given), the result was inactive. On the same count and under the same terms, the result for `CC[C@H](c1ccc(O)cc1)[C@@H](CC)c1ccc(O)cc1` reads “inactive”; that for `C#C[C@]1(O)CC[C@H]2[C@@H]3CCC4=CC(=O)CC[C@@H]4[C@H]3CC[C@@]21C`, “inactive”. `CCCOC(=O)c1ccc(O)cc1`: the AC50 was 45.8 µM (active). For `C[C@@H]1C[C@H]2[C@@H]3CCC4=CC(=O)C=C[C@]4(C)[C@@]3(F)[C@@H](O)C[C@]2(C)[C@@]1(O)C(=O)COP(=O)(O)O`, the outcome was inactive. Same read-out and setting: the entry for `O=C(O)c1ccccc1C(c1ccc(O)cc1)c1ccc(O)cc1` is “inactive”; for `O=[N+]([O-])c1ccc(O)cc1` it is “inactive”; for `CCC(C)(C)C1CCC(O)CC1` (stereo not given) it is “inactive”. Still for that read-out and setting: the result for `CN(C)C=O` reads “inactive”. Still for that read-out and setting: the result for `COc1ccc([N+](=O)[O-])cc1N` reads “inactive”; that for `CCCCC(CC)COC(=O)CCCCC(=O)OCC(CC)CCCC` (stereo not given), “inactive”. `CC(C)(C)CC(C)(C)c1ccc(O)c(-n2nc3ccccc3n2)c1`: the call was inactive. With `Cc1oc(-c2ccccc2)nc1CCOc1ccc(C[C@H](Nc2ccccc2C(=O)c2ccccc2)C(=O)O)cc1`, the molecule was called inactive. For `Cc1cc(CCN2CCN(c3nsc4ccccc34)CC2)cc2c1NC(=O)CC2(C)C`, the AC50 was 5.62 µM (active). `O=c1c(-c2ccc(O)cc2)coc2cc(O)ccc12`: the molecule was called inactive.

Consider `OC1CCC(C2CCCCC2)CC1` (stereo not given), for which the result was inactive.

In the case of `NC(=O)N(O)[C@@H]1C=C[C@H](Oc2cccc(Oc3ccc(F)cc3)c2)C1`, the molecule was called inactive.

Consider `CC(C)(C)c1cc(C(C)(C)C)c(O)c(C(C)(C)C)c1`, for which the molecule was classed as inactive. On the same count and under the same terms, the entry for `CCCCCCCC(=O)O` is “inactive”. Consider `CCCCCCCCCCCCN1CCCC1=O`, for which the molecule was classed as inactive. On the same count and under the same terms, the result for `Cc1cc(C)c(O)c(C)c1` reads “inactive”. As to `Oc1cc2ccccc2c2ccccc12`, the AC50 was 12.1 µM (active).

For the molecule `CC(=O)CC(C)(C)O`, the outcome was inactive. Same read-out and setting: the entry for `CCCCOCCO` is “inactive”. For `CC1=C(/C=C/C(C)=C/C=C/C(C)=C/C(=O)O)C(C)(C)CCC1`, the AC50 was 0.248 µM (active). For `OCCC(F)(F)C(F)(F)C(F)(F)C(F)(F)C(F)(F)C(F)(F)C(F)(F)C(F)(F)F`, the call was inactive. For the molecule `c1ccc2c(c1)ccc1ccccc12`, the call was inactive.

`CCCCCCC(=O)O`: the molecule was called inactive.
